The test system of the assay is HCC1569. Nature of the assay: H1.0 immunofluorescence intensity relative to DMSO (% of DMSO); higher = stronger H1.0 induction, active = 140 or more. The settings on record: concentration: 10 µM; 24 h. The method, boiled down:
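After 24 h at 37 °C with compounds at 10 µM, in triplicate, HCC1569 and TDF cells were fixed with 3.7% formaldehyde. Immunostaining used a rabbit anti-H1.0 antibody and an AlexaFluor 647 secondary, with DAPI, and six fields per well were imaged at ×10. H1.0 nuclear intensity or cell number is presented as percent of the plate control, from the median of replicates, with HCC1569 values smoothed for positional effects.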
In the case of `CC(C)NCC(O)COc1ccc(CC(N)=O)cc1` (stereo not drawn) [S(-)-Atenolol], the H1.0 immunofluorescence intensity is 96.4 (inactive).

`Cc1ccc(-c2nn(C(C)(C)C)c3ncnc(N)c23)cc1`: the H1.0 immunofluorescence intensity was 188 (active).

Regarding `O=c1[nH]c2cc([N+](=O)[O-])c([N+](=O)[O-])cc2[nH]c1=O`, the H1.0 immunofluorescence intensity is 91.4 (inactive).

In the case of `OCC1OC(n2cnc3c(NC4CCCCC4)ncnc32)C(O)C1O` (stereo not given) [N6-Cyclohexyladenosine], the H1.0 immunofluorescence intensity is 92.8 (inactive).

As for `CN(C)CCC(CSc1ccccc1)Nc1ccc(S(=O)(=O)NC(=O)c2ccc(N3CCN(Cc4ccccc4-c4ccc(Cl)cc4)CC3)cc2)cc1[N+](=O)[O-]` (stereo not given), the H1.0 immunofluorescence intensity was 129 (inactive).

For the molecule `CCC1C(=O)OCC1Cc1cncn1C.Cl` (single isomer, unassigned; (+)) [(+)-Pilocarpine hydrochloride], the H1.0 immunofluorescence intensity was 101 (inactive).

In the case of `CCCCC1(C2CCCC2)Cc2cc(OCC(=O)O)c(Cl)c(Cl)c2C1=O` (stereo not drawn) [R(+)-Butylindazone], the H1.0 immunofluorescence intensity was 91.3 (inactive).

With `CSc1nc2ccc3nc(NC(=O)C(c4ccccc4)c4ccccc4)sc3c2s1`, the H1.0 immunofluorescence intensity is 94 (inactive).

As for `COc1ccc2c(c1OC)C(=O)OC2C1c2c(cc3c(c2OC)OCO3)CCN1C` (racemic), the H1.0 immunofluorescence intensity is 94.1 (inactive).

On to `Brc1c(NC2=NCCN2)ccc2nccnc12`, for which the H1.0 immunofluorescence intensity was 96.8 (inactive).

With `CCCCCC(O)C=CC1C(O)CC(O)C1CC=CCCCC(=O)O` (racemic), the H1.0 immunofluorescence intensity is 99.4 (inactive).

With `COc1cc(C(O)C(=O)O)ccc1O` (stereo not given) [hydroxy(4-hydroxy-3-methoxyphenyl)acetic acid], the H1.0 immunofluorescence intensity was 99.4 (inactive).

As for `CC(C)CNCc1ccc(-c2ccccc2S(=O)(=O)N2CCCC2)cc1.Cl`, the H1.0 immunofluorescence intensity was 100 (inactive).

`CC(N=C(NC#N)Nc1ccncc1)C(C)(C)C` (stereo not given) [Pinacidil]: the H1.0 immunofluorescence intensity was 101 (inactive).

Turning to `COc1cc(-c2oc3cc(O)cc(O)c3c(=O)c2OC2OC(CO)C(O)C(O)C2O)cc(OC)c1O` (stereo not given) [Syringetine-3-glucoside], the H1.0 immunofluorescence intensity is 90.4 (inactive).

With `C=C1CCC(O)CC1=CC=C1CCCC2(C)C1CCC2C(C)CCCC(C)(C)O` (stereo not given) [Calcifediol], the H1.0 immunofluorescence intensity was 120 (inactive).

Consider `CC1(C)SC2C(NC(=O)C(N)c3ccccc3)C(=O)N2C1C(=O)O` (stereo not given) [Ampicillin], for which the H1.0 immunofluorescence intensity is 108 (inactive).

As to `CNCCCC1c2ccccc2C=Cc2ccccc21.Cl` [Protriptyline hydrochloride], the H1.0 immunofluorescence intensity was 117 (inactive).

Take `S=C([S-])OC1CC2CC1C1CCCC21.[K+]` [D-609 potassium]: the H1.0 immunofluorescence intensity is 102 (inactive).

As to `CN(C)c1ccccc1CN1CCCN(Cc2ccccc2N(C)C)C1c1ccncc1`, the H1.0 immunofluorescence intensity was 137 (inactive).

Turning to `O=C(NC(NC(=S)Nc1ccc(F)c([N+](=O)[O-])c1)C(Cl)(Cl)Cl)C(c1ccccc1)c1ccccc1` (stereo not given), the H1.0 immunofluorescence intensity was 190 (active).

Regarding `CC(C)NCC(O)COc1cccc2ccccc12` (stereo not drawn) [Propranolol S(-)], the H1.0 immunofluorescence intensity was 101 (inactive).

On to `CS(=O)(=O)Nc1ccc([N+](=O)[O-])cc1Oc1ccccc1` [Nimesulide], for which the H1.0 immunofluorescence intensity was 96.5 (inactive).

As to `CC(C)c1ccc2oc3nc(N)c(C(=O)O)cc3c(=O)c2c1`, the H1.0 immunofluorescence intensity was 92.5 (inactive).

With `C#CCN[C@H]1CCc2ccccc21` [N-[(1S)-2,3-dihydro-1H-inden-1-yl]-N-(2-propynyl)amine], the H1.0 immunofluorescence intensity is 98.1 (inactive).

As for `CC(O)(P(=O)([O-])O)P(=O)([O-])O` [Etidronate], the H1.0 immunofluorescence intensity was 111 (inactive).

On to `CCOC(=O)C1=CC(OC(CC)CC)C(NC(C)=O)C(N)C1` (stereo not given) [Oseltamivir], for which the H1.0 immunofluorescence intensity is 99.4 (inactive).

Take `CCCCCCCCCCCCCCCC(=O)C(F)(F)F`: the H1.0 immunofluorescence intensity is 94.4 (inactive).

With `CCCn1cnc2c1c(=O)n(CCCCC(C)=O)c(=O)n2C` [Propentofylline], the H1.0 immunofluorescence intensity was 100 (inactive).

`O=C(NCCO)c1cccc(-c2cc(Nc3ccc(OC(F)(F)F)cc3)ncn2)c1`: the H1.0 immunofluorescence intensity was 119 (inactive).

Take `Cl.Oc1ccc(Nc2nc(-c3ccc(Cl)cc3)cs2)cc1` [Sphingosine Kinase Inhibitor]: the H1.0 immunofluorescence intensity is 193 (active).

For the molecule `CCCCCCCCCCCCCC=CC(O)C(CO)NC(=O)CCCCC` (stereo not given) [C6 Ceramide], the H1.0 immunofluorescence intensity is 101 (inactive).

As to `C[C@@H](O)[C@H]1C(=O)N2C(C(=O)O)=C(SCCN=CN)C[C@H]12.O`, the H1.0 immunofluorescence intensity is 93.3 (inactive).

On to `CCCCc1c(-c2ccc(OC)cc2)[nH]c2nccnc12` [Aloisine, RP106], for which the H1.0 immunofluorescence intensity is 110 (inactive).

As to `N#Cc1c(NC(=O)c2cccc3ccccc23)sc2c1CCCC2` [JNK Inhibitor IX], the H1.0 immunofluorescence intensity was 170 (active).

For the molecule `CCc1cccc(N(C)C(N)=Nc2cccc3ccccc23)c1.Cl`, the H1.0 immunofluorescence intensity was 95.9 (inactive).

Consider `CC(=O)O.CSC(N)=NCCCC(N)C(=O)O` [S-Methyl-L-thiocitrulline acetate], for which the H1.0 immunofluorescence intensity was 97.5 (inactive).

For the molecule `Cl.NCCS` [Cysteamine hydrochloride], the H1.0 immunofluorescence intensity is 101 (inactive).

As to `Cn1cnc2c(NCc3ccccc3)nc(NCCO)nc21`, the H1.0 immunofluorescence intensity was 107 (inactive).

Turning to `CCCCCC=CCC=CC=CC=CC(O)C(O)CCCC(=O)O` (stereo not given), the H1.0 immunofluorescence intensity was 96.6 (inactive).

These data come from the supplement of paper PMC7156485.
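Further: TDF is a line of transformed human dermal fibroblasts of mesenchymal origin.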
